# Assay results from PubChem BioAssay AID1663 (Broad Institute, 2009).
# Among all 300,000 compounds or so, about 660 (0.22%) were called active. Many of the other results were omitted from the sample, so actives are more common in it than they were. Unmarked numbers belong to inactive results.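 The calls were made as follows: active = mean replicate score, as percent of positive control, at or above 50; inconclusive = mean below 50 but at least one replicate at or above 50; inactive = mean and every replicate below 50.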
# Test: blockers of SFLLRN-triggered platelet ATP release – cell-based, MLPCN, human platelets, primary screen (AID 1663)
# Details: human platelet-rich plasma, SFLLRN dense granule ATP release, luminescence; stronger effect = higher value;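 compounds screened at 7.5 µM in platelet-rich plasma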
row,SMILES,inhibition
1,COc1ccc(-n2cc(-c3ccccc3)c3c(=S)nc[nH]c32)cc1,5.15%
2,O=S(=O)(c1ccccc1)N1CCc2ccccc21,2.42%
3,CC(C)Cn1c(=O)c2ccccc2n2c(CCC(=O)NCc3ccccn3)nnc12,3.52%
4,COc1ccc(-c2cn3ccc(C)cc3n2)cc1,64.2% (active)
5,O=C(Nc1ccc(Cl)cc1)Nc1ccc(Oc2cccnc2)nc1,2.76%
6,O=C(N/N=C/c1ccccn1)c1cccc(NC(=O)c2ccc(Cl)cc2)c1,1.55%
7,CC(=O)N1CCN(CC(c2ccccc2)c2ccccc2)CC1,7.74%
8,CC(=O)Nc1ccc(CN2CCC(Oc3ccc(C(=O)N4CCCC4)cc3)CC2)cc1,-7.89%
9,O=[N+]([O-])c1ccc2c(c1)Nc1nc3ccccc3nc1N2,-4.77%
10,Oc1ccc(CNc2ccccc2O)cc1,4.21%
11,O=C1[C@@H]2C(c3cccnc3)=NO[C@@H]2C(=O)N1c1ccc(Cl)cc1Cl,3.23%
12,Cn1nc(C(F)(F)F)c(C(=O)Nc2cccc(C(F)(F)F)c2)c1SCc1ccc(Cl)cc1,0.563%
13,COc1ccccc1-n1c(-c2cc(-c3ccco3)[nH]n2)n[nH]c1=S,3.67%
14,Cc1nonc1C(=O)N/N=C/c1ccc(O)cc1,103% (active)
15,CC(=O)N/C(=C\c1ccccc1)C(=O)OC(C)C(=O)N(C)c1ccccc1 (stereo not given),-1.59%
16,COc1cc2c(cc1OC)/C(=C/C(=O)c1ccc(NC(C)=O)cc1)NCC2,55.3% (active)
17,NS(=O)(=O)c1ccc2nc(NC(=O)C3=COCCO3)sc2c1,-2.24%
18,c1ccc2[nH]c(-c3nc4ccccc4[nH]3)nc2c1,76.6% (active)
19,CN(C)S(=O)(=O)c1cccc(C(=O)OCC(=O)N2CCCC2=O)c1,-9.7%
20,Cc1onc(C(=O)Nc2ccc3c(c2)OCO3)c1[N+](=O)[O-],75.7% (active)

row,SMILES,inhibition
1,COc1cccc(CNC(=O)CCCC(=O)Nc2cccc([N+](=O)[O-])c2)c1,6.93%
2,O=C(Oc1ccc(Br)cc1)c1cccnc1,3.93%
3,Cc1ccc(NC(=O)OCc2cncs2)cc1,-1.58%
4,COc1ccc(/C(C)=N/NC(=O)c2ccc3nc[nH]c3c2)cc1,8.86%
5,O=C1c2ccccc2C2=Nc3ccccc3SC(c3ccccc3F)C12 (stereo not given),2.23%
6,CCCCC(=O)Nc1ccccc1N1CCN(c2ccc(F)cc2)CC1,2.05%
7,COc1cccc(C(=O)NNC(=O)c2cccc(F)c2)c1,-6.44%
8,COc1ccc(S(=O)(=O)NC(C)C(=O)Nc2cccc([N+](=O)[O-])c2)cc1 (stereo not given),3.55%
9,O=C(Nc1ccn(Cc2ccc(F)cc2)n1)c1ccncc1,50.5% (active)
10,CCOC(=O)C1CCN(Cc2nnc(-c3cccc(Br)c3)o2)CC1,2.47%
11,COc1ccc(C(=O)OCC(=O)NC(=O)CCSc2ccccc2)cc1,-1.32%
12,Brc1ccc(C2CC(c3ccccc3)=Nc3ccccc3N2)cc1 (stereo not given),7.02%
13,COc1cccc(C(C(=O)NC2CCCC2)N(C(=O)c2ccco2)c2cccc(C(C)=O)c2)c1OC (stereo not given),-1.88%
14,COc1ccc(-c2cc(-c3ccc(N)cc3)nc(N)c2C#N)cc1OC,0.00483%
15,COc1ccc(CNC(=O)c2cc(C(=O)C3CC3)c[nH]2)cc1,-3.25%
16,O=C(CSc1ccc2nnc(-c3ccccc3)n2n1)N1CCCc2ccccc21,17.4%
17,CCCCn1c(N)c(N(CCC(C)C)C(=O)c2ccc(COc3ccccc3)o2)c(=O)[nH]c1=O,-0.548%
18,CC1CCCCN1S(=O)(=O)c1ccc(C(=O)Nc2nnc(-c3cccs3)o2)cc1 (stereo not given),-0.561%
19,COc1cc(OC)cc(-c2nnc(SCC(=O)Nc3ccc(C(=O)O)cc3)s2)c1,-1.66%
20,COc1ccc(CCN2C(=O)N(c3ccc(OC)cc3)C(=O)C2CC(=O)Nc2ccc(OC)cc2)cc1 (stereo not given),-2.02%

row,SMILES,inhibition
1,Cc1ncn2cc(-c3ccc(Cl)cc3Cl)[nH]c(=O)c12,-3%
2,COc1ccc(C(=O)Nc2ccccc2C(=O)NCc2ccco2)cc1,12%
3,[O-][N+]12CCCCC1CCCC2CO (stereo not given),4.81%
4,COc1ccc(NC(=O)CC2C(=O)OCC3CCCCN32)cc1Cl (stereo not given),7.17%
5,C/C(=N\Nc1nncc2ccccc12)c1ccc(Cl)c([N+](=O)[O-])c1,-6.62%
6,Cc1ccc(Oc2nc(-c3ccccn3)nc3ccccc23)cc1,7.76%
7,CCOC(=O)c1cc2cc3ccccc3cc2oc1=O,8.56%
8,CCOC(CNC(=O)C(=O)NCC(c1ccco1)N1CCN(c2ccc(OC)cc2)CC1)OCC (stereo not given),-9.05%
9,Cc1nc2ccc(C(=O)N/N=C/c3ccc(O)cc3)cc2[nH]1,-1.64%
10,CC(CCc1ccc(O)cc1)NCc1ccc(Cl)cc1Cl (stereo not given),1.67%
11,COC(=O)CN1C(=O)C(C)(C)Oc2ccc(C(=O)Nc3cccc(OC)c3)cc21,-3.5%
12,C=C(C)COc1ccc(-c2ncncc2-c2ccc(OC)cc2)c(O)c1,3.43%
13,CCN1CCN(C(=O)c2ccc(CN(c3ccc(C)c(C)c3)S(C)(=O)=O)cc2)CC1,3.03%
14,Cn1c(=O)n(CCc2ccccc2)c(=O)c2c1nc1n2CCCN1c1ccccc1,-2.86%
15,O=C(CCN1CCc2ccccc2C(O)(c2ccccc2)C1)c1ccc2c(c1)OCCO2 (stereo not given),-76.9%
16,CCn1c(SC(C)C(=O)Nc2ccc(N3CCOCC3)cc2)nnc1-c1ccco1 (stereo not given),-6.89%
17,Cc1csc(Nc2ccc(Cl)cc2)[n+]1-c1ccc(Cl)cc1,-1.67%
18,C/C=C/C(=O)OCC(=O)Nc1ccc(F)cc1Cl,1.87%
19,O=C(Nc1ccncc1)Nc1ccc(F)cc1,4.47%
20,Cc1cccc(Cn2c(N3CCN(c4ccccc4)CC3)nc3c2c(=O)n(C)c(=O)n3C)c1,1.96%
